Hit rate of the full screen: of about 5,500 compounds, about 2,000 (36%) were called active. About 18% were inconclusive and are not listed. Rule as the data show it: active = normalized growth mostly below about 0.91 (no sharp cut-off); inconclusive = no clear call, values can overlap the other calls; inactive = mostly above about 0.92. The list shows a part of the results.
Assay: chemical genetic growth profiling, strain panel (AID 1159580);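 also: tested at 20 µM; growth read once vehicle control cultures reached saturation at 30 °C; 1 = growth at the plate median or of vehicle wells; lower values mean less growth of the strain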
Settings: growth OD
[1] = S. cerevisiae deletion strains, locus YHR030C, strain SLT2, active compounds read low
[2] = S. cerevisiae deletion strains, locus YHR079C, strain IRE1, active compounds read low
[3] = S. cerevisiae deletion strains, locus YJL095W, strain BCK1, active compounds read low
[4] = S. cerevisiae deletion strains, locus YJR066W, strain TOR1, active compounds read low
[5] = S. cerevisiae deletion strains, locus YLR113W, strain HOG1, active compounds read low
[6] = S. cerevisiae deletion strains, locus YNL183C, strain NPR1, active compounds read low
[7] = S. cerevisiae deletion strains, locus YOR231W, strain MKK1, active compounds read low
[8] = S. cerevisiae deletion strains, locus YPL256C, strain CLN2, active compounds read low
[9] = S. cerevisiae deletion strains, locus YBR229C, strain ROT2, active compounds read low
[10] = S. cerevisiae deletion strains, locus YDL101C, strain DUN1, active compounds read low
[11] = S. cerevisiae deletion strains, locus YDL134C, strain PPH21, active compounds read low
[12] = S. cerevisiae deletion strains, locus YDR150W, strain NUM1, active compounds read low
[13] = S. cerevisiae deletion strains, locus YEL061C, strain CIN8, active compounds read low
[14] = S. cerevisiae deletion strains, locus YGR078C, strain PAC10, active compounds read low
[15] = S. cerevisiae deletion strains, locus YHR087W, strain rtc3, active compounds read low
[16] = S. cerevisiae deletion strains, locus YJR043C, strain POL32, active compounds read low
[17] = S. cerevisiae deletion strains, locus YJR075W, strain HOC1, active compounds read low
[18] = S. cerevisiae deletion strains, locus YLR039C, strain RIC1, active compounds read low
[19] = S. cerevisiae deletion strains, locus YLR058C, strain SHM2 (second series), active compounds read low
[20] = S. cerevisiae deletion strains, locus YLR085C, strain ARP6, active compounds read low
[21] = S. cerevisiae deletion strains, locus YLR262C, strain YPT6, active compounds read low
[22] = S. cerevisiae deletion strains, locus YML094W, strain GIM5, active compounds read low
[23] = S. cerevisiae deletion strains, locus YMR219W, strain ESC1, active compounds read low
[24] = S. cerevisiae deletion strains, locus YMR263W, strain SAP30, active compounds read low
[25] = S. cerevisiae deletion strains, locus YMR307W, strain GAS1, active compounds read low
[26] = S. cerevisiae deletion strains, locus YNL153C, strain GIM3, active compounds read low
[27] = S. cerevisiae deletion strains, locus YNL298W, strain CLA4 (second series), active compounds read low
[28] = S. cerevisiae deletion strains, locus YNL322C, strain KRE1, active compounds read low
[29] = S. cerevisiae deletion strains, locus YNR030W, strain Alg12, active compounds read low
[30] = S. cerevisiae deletion strains, locus YOL006C, strain TOP1, active compounds read low
[31] = S. cerevisiae deletion strains, locus YPL055C, strain LGE1, active compounds read low
[32] = S. cerevisiae deletion strains, locus YPL241C, strain CIN2, active compounds read low
[33] = S. cerevisiae deletion strains, locus YPR135W, strain CTF4, active compounds read low

Measured: normalized growth

CC(O)Cn1cnc2c1c(=O)n(C)c(=O)n2C (configuration not stated)
inactive: [1] 1.05 | [2] 1.07 | [3] 1.05 | [4] 0.991 | [5] 1.04 | [6] 1 | [7] 1.03 | [8] 1.04

COc1cc(NC(=O)Nc2ccc(OC(F)(F)F)cc2)cc(C(F)(F)F)c1
inactive: S. cerevisiae deletion strains, locus YAL013W, strain DEP1, active compounds read low 0.987 | [9] 0.987 | [10] 0.997 | [11] 1.01 | [12] 0.971 | [13] 0.961 | [14] 0.984 | [1] 0.895 | [15] 0.984 | S. cerevisiae deletion strains, locus YJL187C, strain SWE1, active compounds read low 1.01 | [16] 0.999 | [17] 1 | [18] 0.895 | [19] 1 | [20] 0.951 | [21] 0.968 | [22] 0.919 | [23] 1.02 | [24] 0.991 | [25] 0.864 | [26] 0.987 | [27] 0.923 | [28] 1.01 | [29] 0.935 | [30] 0.996 | [31] 0.928 | [32] 0.893 | [33] 1 | S. cerevisiae strains, strain wild type, active compounds read low 1.01

O=C(Nc1ccc(OC(F)(F)F)cc1)Nc1cncc(C(F)(F)F)c1
active: [1] 0.822 | [5] 0.739 | [8] 0.763
inactive: S. cerevisiae deletion strains, locus YAR019C, strain CDC15, active compounds read low 0.987 | S. cerevisiae deletion strains, locus YBL105C, strain PKC1, active compounds read low 0.995 | S. cerevisiae deletion strains, locus YBR135W, strain CKS1, active compounds read low 0.989 | S. cerevisiae deletion strains, locus YBR136W, strain MEC1, active compounds read low 0.994 | S. cerevisiae deletion strains, locus YBR160W, strain CDC28, active compounds read low 0.993 | S. cerevisiae deletion strains, locus YDL017W, strain CDC7, active compounds read low 0.995 | S. cerevisiae deletion strains, locus YDL028C, strain MPS1, active compounds read low 0.991 | [10] 1.01 | S. cerevisiae deletion strains, locus YDL108W, strain KIN28, active compounds read low 0.988 | S. cerevisiae deletion strains, locus YDL132W, strain cdc53, active compounds read low 0.995 | S. cerevisiae deletion strains, locus YDL214C, strain PRR2, active compounds read low 0.913 | S. cerevisiae deletion strains, locus YDR052C, strain DBF4, active compounds read low 0.989 | S. cerevisiae deletion strains, locus YDR054C, strain cdc34, active compounds read low 0.996 | S. cerevisiae deletion strains, locus YDR226W, strain ADK1, active compounds read low 0.991 | S. cerevisiae deletion strains, locus YDR477W, strain SNF1, active compounds read low 0.943 | S. cerevisiae deletion strains, locus YER123W, strain YCK3, active compounds read low 0.884 | S. cerevisiae deletion strains, locus YER133W, strain GLC7, active compounds read low 0.93 | S. cerevisiae deletion strains, locus YFL009W, strain cdc4, active compounds read low 0.982 | S. cerevisiae deletion strains, locus YFL029C, strain CAK1, active compounds read low 0.991 | S. cerevisiae deletion strains, locus YFR003C, strain YPI1, active compounds read low 0.999 | S. cerevisiae deletion strains, locus YFR019W, strain FAB1, active compounds read low 0.911 | S. cerevisiae deletion strains, locus YFR028C, strain CDC14, active compounds read low 0.986 | S. cerevisiae deletion strains, locus YGR040W, strain KSS1, active compounds read low 0.941 | S. cerevisiae deletion strains, locus YGR052W, strain FMP48, active compounds read low 0.929 | S. cerevisiae deletion strains, locus YGR092W, strain DBF2, active compounds read low 0.919 | [2] 0.824 | S. cerevisiae deletion strains, locus YHR082C, strain KSP1, active compounds read low 0.968 | S. cerevisiae deletion strains, locus YHR205W, strain SCH9, active compounds read low 0.888 | S. cerevisiae deletion strains, locus YIL147C, strain SLN1, active compounds read low 0.996 | [3] 0.877 | S. cerevisiae deletion strains, locus YJL128C, strain PBS2, active compounds read low 0.951 | S. cerevisiae deletion strains, locus YJL157C, strain FAR1, active compounds read low 0.923 | S. cerevisiae deletion strains, locus YJR016C, strain ILV3, active compounds read low 0.994 | S. cerevisiae deletion strains, locus YJR066W, strain TOR1 (second series), active compounds read low 0.88 | [4] 0.942 | S. cerevisiae deletion strains, locus YKL048C, strain ELM1, active compounds read low 0.964 | S. cerevisiae deletion strains, locus YKL067W, strain YNK1, active compounds read low 0.916 | S. cerevisiae deletion strains, locus YKL101W, strain HSL1, active compounds read low 0.905 | S. cerevisiae deletion strains, locus YKL193C, strain SDS22, active compounds read low 0.996 | S. cerevisiae deletion strains, locus YKL203C, strain TOR2, active compounds read low 0.964 | S. cerevisiae deletion strains, locus YLR133W, strain CKI1, active compounds read low 0.91 | S. cerevisiae deletion strains, locus YLR403W, strain SFP1, active compounds read low 0.945 | S. cerevisiae deletion strains, locus YML070W, strain DAK1, active compounds read low 0.89 | S. cerevisiae deletion strains, locus YMR001C, strain CDC5, active compounds read low 0.998 | S. cerevisiae deletion strains, locus YMR205C, strain PFK2 (second series), active compounds read low 0.927 | S. cerevisiae deletion strains, locus YMR277W, strain FCP1, active compounds read low 0.992 | S. cerevisiae deletion strains, locus YNL006W, strain LST8, active compounds read low 0.99 | S. cerevisiae deletion strains, locus YNL020C, strain ARK1, active compounds read low 0.914 | S. cerevisiae deletion strains, locus YNL161W, strain CBK1, active compounds read low 0.971 | [6] 0.915 | S. cerevisiae deletion strains, locus YNL207W, strain RIO2, active compounds read low 0.985 | S. cerevisiae deletion strains, locus YNL222W, strain SSU72, active compounds read low 0.994 | S. cerevisiae deletion strains, locus YNL307C, strain MCK1 (second series), active compounds read low 0.886 | S. cerevisiae deletion strains, locus YOL078W, strain AVO1, active compounds read low 0.993 | S. cerevisiae deletion strains, locus YOL136C, strain PFK27, active compounds read low 0.882 | S. cerevisiae deletion strains, locus YOR061W, strain CKA2, active compounds read low 0.952 | S. cerevisiae deletion strains, locus YOR119C, strain RIO1, active compounds read low 0.995 | [7] 0.865 | S. cerevisiae deletion strains, locus YOR329C, strain SCD5, active compounds read low 0.994 | S. cerevisiae deletion strains, locus YPL031C, strain PHO85, active compounds read low 0.921 | S. cerevisiae deletion strains, locus YPL153C, strain RAD53, active compounds read low 0.928 | S. cerevisiae deletion strains, locus YPL204W, strain HRR25, active compounds read low 0.892 | S. cerevisiae deletion strains, locus YPL209C, strain IPL1, active compounds read low 0.998 | S. cerevisiae deletion strains, locus YPR025C, strain CCL1, active compounds read low 0.994 | S. cerevisiae deletion strains, locus YPR106W, strain ISR1, active compounds read low 0.982 | S. cerevisiae deletion strains, locus YPR111W, strain DBF20, active compounds read low 0.969 | S. cerevisiae deletion strains, strain NNK1, active compounds read low 0.978 | S. cerevisiae deletion strains, strain TSCII, active compounds read low 0.983

CNCCNS(=O)(=O)c1cccc2cnccc12
inactive: S. cerevisiae deletion strains, locus YAL040C, strain CLN3, active compounds read low 1 | S. cerevisiae deletion strains, locus YCL061C, strain MRC1 (second series), active compounds read low 1 | S. cerevisiae deletion strains, locus YDR363W, strain ESC2, active compounds read low 1.03 | S. cerevisiae deletion strains, locus YER002W, strain NOP16, active compounds read low 1 | [14] 1.02 | [17] 1.01 | [24] 0.998 | [25] 1 | [26] 1.01 | S. cerevisiae deletion strains, locus YNL175C, strain NOP13, active compounds read low 1.01 | S. cerevisiae deletion strains, locus YNL197C, strain WHI3, active compounds read low 1.04 | S. cerevisiae deletion strains, locus YNL224C, strain SQS1, active compounds read low 1 | [28] 1.02 | S. cerevisiae deletion strains, locus YOR083W, strain WHI5 (second series), active compounds read low 1 | [31] 1.01 | [32] 0.999

CCOC(=O)c1csc(N/N=C2/CCCc3ccccc32)n1
inactive: [12] 0.897 | S. cerevisiae deletion strains, locus YGR229C, strain SMI1, active compounds read low 0.986 | [16] 0.965 | [19] 0.976 | [21] 0.868 | S. cerevisiae deletion strains, locus YNL128W, strain TEP1, active compounds read low 0.971 | [28] 1 | [30] 0.849
active: [9] 0.887 | [10] 0.862 | [11] 0.458 | [13] 0.821 | [14] 0.899 | [1] 0.232 | [15] 0.899 | [17] 0.867 | [18] 0.701 | [20] 0.573 | [22] 0.749 | [23] 0.92 | [24] 0.88 | [25] 0.631 | [26] 0.915 | [27] 0.732 | [29] 0.779 | [31] 0.692 | [32] 0.747 | [33] 0.629

Source: PubChem BioAssay AID1159580 (chemical genetic matrix, 2015)
